What all share (settings): concentration: 1 μM,replicates: in singlicate; n = 1
The subject of experiment [1] is JAK1(JH2domain-pseudokinase).
The test system of experiment [2] is JAK2(JH1domain-catalytic).
Experiment [3] concerns JAK3(JH1domain-catalytic).
Experiment [4] relates to T1, JNK1.
T1 construct: gene MAPK8

The subject of experiment [5] is T2, JNK2.
T2 construct: gene MAPK9

The subject of experiment [6] is T3, JNK3.
T3 construct: gene MAPK10

Experiment [7] concerns KIT-autoinhibited.
The subject of experiment [8] is KIT.
For experiment [9], the system named is LATS1.
Experiment [10] concerns LATS2.
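Note: KINOMEscan kinase panel screen.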

As for `Cn1ccc2ncnc(Oc3ccc(NC(=O)Nc4cc(C(C)(C)C)on4)c(Cl)c3)c21`, the “%Inh” value in experiment [1] is 0%; in experiment [2] it was 8%; in experiment [3] it was 6%; in experiment [4] it was 12%; in experiment [5], 48%; in experiment [6], 7%. Further, the “%Inh” value in experiment [7] turned out to be 30%; in [8], 100%; in [9] it was 20%; in experiment [10], 25%.

`CS(=O)(=O)Nc1ccc(-c2ccnc3[nH]ccc23)cc1` [GSK993273]: the “%Inh” value turned out to be 9% in [1]; 97.7% in [2]; 97.1% in experiment [3]; 49% in experiment [4]; 27% in [5]; 28% in experiment [6]. For the same compound, the “%Inh” value in [7] was determined as 0%; in experiment [8], 59%; in experiment [9] it was 42%; in experiment [10] it was 82%.

Regarding `CSc1nccc(-c2c(-c3ccc(F)cc3)ncn2CCCN2CCOCC2)n1.Cl` [SB-217146], the “%Inh” value in [1] is listed as 40%; in [2], 39%; in [3] it was 0%; in [4], 10%; in [5], 45%; in [6], 34%. The “%Inh” value in [7] was 32%; in experiment [8] it was 0%; in experiment [9], 0%; in experiment [10] it was 0%.

With `CN1CCN(CCCNc2nccc(-c3c(-c4ccc(F)cc4)nn4cc(C(N)=O)ccc34)n2)CC1` [GW622475], the “%Inh” value in [1] was determined as 0%; in experiment [2], 0%; in [3] it was 0%; in [4] it was 92.1%; in experiment [5], 99.6%; in experiment [6], 99.6%. The “%Inh” value is given as 2% in experiment [7], 66% in experiment [8], 0% in experiment [9] and 7% in experiment [10].

In the case of `Cc1nnc(-c2ccc3occ(-c4ccc(S(C)=O)cc4)c3n2)o1` (stereo not shown), the “%Inh” value in experiment [1], in [2], in experiment [3], in experiment [4], in experiment [5] and in experiment [6] was 0% each time. In addition, the “%Inh” value in experiment [7], in experiment [8], in experiment [9] and in experiment [10] was 0% throughout.

With `NC(=O)Nc1sc(-c2ccc(F)cc2)cc1C(N)=O` [GW789449], the “%Inh” value in experiment [1] amounted to 100%; in experiment [2] it was 99.1%; in experiment [3], 96.1%; in experiment [4] it was 55%; in experiment [5], 0%; in experiment [6], 20%. The “%Inh” value in [7] is on record as 48%; in experiment [8], 65%; in experiment [9] it was 2%; in experiment [10] it was 0%.

For the compound `Cn1cc(-c2cccc3c(N)c(C(N)=O)nnc23)cn1`, the “%Inh” value in experiment [1] turned out to be 61%; in experiment [2] it was 32%; in experiment [3], 38%; in experiment [4], 14%; in [5] it was 5%; in [6], 8%. Moreover, the “%Inh” value in [7] was found to be 16%; in experiment [8], 5%; in experiment [9] it was 3%; in experiment [10], 0%.

`COc1cccc(C2=C(Nc3cccc(Cl)c3)C(=O)NC2=O)c1` [SB-341556]: the “%Inh” value in experiment [1] was determined as 0%; in experiment [2], 45%; in experiment [3], 92.9%; in [4], 25%; in [5], 44%; in [6] it was 32%. Moreover, the “%Inh” value in experiment [7] was determined as 0%; in experiment [8], 14%; in [9], 0%; in experiment [10], 0%.

For the compound `COc1cc(Nc2nccc(N3CCC(NC(=O)c4cccc(C#N)c4)C3)n2)cc(OC)c1OC` (stereo not shown) [GSK1379751], the “%Inh” value in experiment [1] is on record as 2%; in [2], 98%; in [3], 22%; in experiment [4] it was 30%; in [5] it was 15%; in experiment [6] it was 33%. The “%Inh” value is 0% in experiment [7], 43% in experiment [8], 0% in experiment [9] and 0% in experiment [10].

`O=C(Nc1n[nH]c2cc(-c3ccco3)ccc12)C1CC1` [SB-737447]: the “%Inh” value in experiment [1] came out at 63%; in experiment [2], 27%; in [3], 30%; in experiment [4], 38%; in experiment [5] it was 17%; in [6], 32%. In addition, the “%Inh” value in experiment [7] amounted to 7%; in experiment [8] it was 23%; in experiment [9] it was 0%; in experiment [10], 10%.

On to `c1ccc(Oc2ccc(Nc3ccnc4ccc(-c5ccccn5)cc34)cc2)cc1` [GW407034], for which the “%Inh” value in experiment [1] is recorded as 0%; in experiment [2], 22%; in [3] it was 0%; in [4], 20%; in [5] it was 16%; in experiment [6] it was 18%. In addition, the “%Inh” value in [7] was 0%; in experiment [8] it was 45%; in experiment [9] it was 1%; in experiment [10], 0%.

As for `CNC(=O)c1ccccc1Nc1nc(Nc2cccc(CS(C)(=O)=O)c2)ncc1C.O=CO` [GSK1520489], the “%Inh” value amounted to 97.8% in [1]; 98.7% in [2]; 99.9% in experiment [3]; 99.9% in experiment [4]; 99.7% in [5]; 99.9% in experiment [6]. For the same compound, the “%Inh” value in experiment [7] was found to be 62%; in experiment [8] it was 97.8%; in experiment [9], 71%; in experiment [10], 69%.

For the compound `O=C(Nc1ccccc1)c1cccc(Oc2ccc3nccn3n2)c1`, the “%Inh” value in experiment [1] stood at 10%; in experiment [2] it was 10%; in experiment [3], 6%; in [4] it was 8%; in experiment [5], 1%; in experiment [6], 6%. The “%Inh” value in experiment [7] worked out at 8%; in experiment [8], 98.4%; in experiment [9], 0%; in experiment [10], 91.6%.

Consider `Cc1cccc(-c2nc(Nc3ccncc3)c3sccc3n2)n1` [GW869641], for which the “%Inh” value was 90.2% in [1]; 67% in [2]; 57% in [3]; 46% in [4]; 85% in experiment [5]; 94.6% in [6]. Also, the “%Inh” value in experiment [7] stood at 21%; in experiment [8], 22%; in experiment [9] it was 11%; in experiment [10], 33%.

On to `CN1CCN(CCNc2nc3cc(Oc4ccc(NC(=O)Nc5cc(C(F)(F)F)ccc5F)cc4)ccc3[nH]2)CC1.Cl.Cl` [GW768504], for which the “%Inh” value came to 15% in experiment [1]; 5% in [2]; 0% in [3]; 0% in [4]; 0% in experiment [5]; 0% in experiment [6]. The “%Inh” value in experiment [7] was 4%; in [8] it was 99.8%; in experiment [9], 0%; in [10], 0%.

Take `CS(=O)c1ccc(-c2coc3ccc(-c4n[nH]c(=O)o4)cc23)cc1` (stereo not shown): the “%Inh” value in experiment [1] is 3%; in [2], 23%; in experiment [3] it was 23%; in experiment [4] it was 23%; in [5] it was 20%; in experiment [6] it was 16%. The “%Inh” value worked out at 0% in experiment [7], 0% in experiment [8], 11% in experiment [9] and 21% in experiment [10].

Regarding `CC(=O)Nc1ccc(-c2cc3ncnc(SCC(=O)O)c3s2)cc1`, the “%Inh” value in experiment [1] is reported as 7%; in experiment [2], 0%; in [3], 17%; in [4], 7%; in experiment [5], 0%; in experiment [6], 0%. Further, the “%Inh” value is 26% in experiment [7], 79% in experiment [8], 0% in [9] and 20% in experiment [10].

With `C[C@@H](Oc1cc(-n2cnc3cc(-c4ccncc4)ccc32)sc1C(N)=O)c1ccccc1Cl` [GSK479719], the “%Inh” value in [1] is recorded as 0%; in experiment [2], 58%; in experiment [3] it was 48%; in experiment [4], 7%; in experiment [5], 10%; in [6] it was 11%. Moreover, the “%Inh” value in experiment [7] was 0%; in experiment [8], 64%; in [9] it was 10%; in experiment [10] it was 0%.

Turning to `Cn1ccc2ncnc(Oc3ccc(NC(=O)Nc4cnn(C(C)(C)C)c4)c(Cl)c3)c21`, the “%Inh” value in experiment [1] amounted to 0%; in experiment [2] it was 11%; in [3], 15%; in experiment [4] it was 2%; in [5], 10%; in experiment [6] it was 0%. Moreover, the “%Inh” value is listed as 35% in [7], 99.8% in experiment [8], 100% in experiment [9] and 2% in experiment [10].

Take `COc1cc2ncn(-c3cc(OCC4CCCCC4)c(C(N)=O)s3)c2cc1OC` [GSK204559]: the “%Inh” value worked out at 0% in experiment [1]; 0% in experiment [2]; 0% in experiment [3]; 20% in experiment [4]; 27% in [5]; 19% in experiment [6]. Further, the “%Inh” value in [7] was 0%; in experiment [8], 31%; in [9] it was 0%; in experiment [10], 7%.

For the compound `C[C@@H]1CNc2c(sc3ccc4nc(-c5ccncc5)ccc4c23)C(=O)N1`, the “%Inh” value in experiment [1] is reported as 64%; in [2] it was 0%; in experiment [3] it was 78%; in experiment [4], 0%; in [5] it was 0%; in experiment [6], 0%. The “%Inh” value in experiment [7] is recorded as 7%; in [8] it was 34%; in experiment [9] it was 0%; in experiment [10] it was 24%.

`O=C(Nc1cccc(C(F)(F)F)c1)c1cccc(Oc2ccc3nccn3n2)c1`: the “%Inh” value worked out at 10% in [1]; 30% in experiment [2]; 8% in experiment [3]; 21% in experiment [4]; 0% in experiment [5]; 10% in experiment [6]. Further, the “%Inh” value in [7] worked out at 44%; in experiment [8] it was 99.9%; in experiment [9], 0%; in experiment [10] it was 0%.
